Results published in PubChem BioAssay (EPA / NIEHS).
Inconclusive results are not listed. Activity calls are given as the source filed them. The calls were made as follows: active = hit-call score of the fitted dose curve at least 0.9, where 1 is the maximum; inconclusive = response in the unintended direction; inactive = score below 0.9.

What follows are compounds tested against human AMP-activated Protein Kinase, alpha 1 (AMPKa1), PRKAA1 (gene 5562) (UniProt Q13131) (assay: NVS_ENZ_hAMPKa1: NovaScreen (NVS) Enzymatic Assay for human AMP-activated Protein Kinase, alpha 1 (AMPKa1) (AID 2283130)).
Summary of the method: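 Compounds were screened in duplicate at 25 uM, and those reaching ~30% inhibition were titrated up to 50 uM. The enzyme was recombinant human AMPKα1, and kinase turnover was read by fluorescence/mobility shift 1 h post-dosing as loss of signal versus DMSO.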

Sequence of human AMP-activated Protein Kinase, alpha 1 (AMPKa1), PRKAA1 (gene 5562) (Q13131 whole entry, looked up): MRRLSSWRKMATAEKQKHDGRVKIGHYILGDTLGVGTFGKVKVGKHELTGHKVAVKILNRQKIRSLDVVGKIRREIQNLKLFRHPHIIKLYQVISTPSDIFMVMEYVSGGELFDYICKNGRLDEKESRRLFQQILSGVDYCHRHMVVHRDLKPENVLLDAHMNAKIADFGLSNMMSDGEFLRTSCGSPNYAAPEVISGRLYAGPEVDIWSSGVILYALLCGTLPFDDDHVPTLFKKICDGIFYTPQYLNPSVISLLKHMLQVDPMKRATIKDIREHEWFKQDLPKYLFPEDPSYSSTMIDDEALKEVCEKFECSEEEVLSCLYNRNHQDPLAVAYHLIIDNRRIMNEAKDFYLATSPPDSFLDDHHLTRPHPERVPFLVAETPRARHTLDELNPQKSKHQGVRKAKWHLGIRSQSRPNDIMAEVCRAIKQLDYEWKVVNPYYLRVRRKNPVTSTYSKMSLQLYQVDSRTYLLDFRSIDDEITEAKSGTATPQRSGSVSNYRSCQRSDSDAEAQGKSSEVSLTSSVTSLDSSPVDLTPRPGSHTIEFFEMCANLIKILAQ

| Compound | outcome | AC50 |
| --- | --- | --- |
| CC1(C)NC(=O)NC1=O | inactive |  |
| O=C(O)Cc1cc(I)c(Oc2ccc(O)c(I)c2)c(I)c1 | inactive |  |
| C/C=C/C=C/C(=O)O | inactive |  |
| N[C@@H](Cc1cc(I)c(Oc2ccc(O)c(I)c2)c(I)c1)C(=O)O | inactive |  |
| CCCCCC(=O)O | inactive |  |
| CCCCCCCCCCCCc1ccccc1 | inactive |  |
| C[Si]1(C)O[Si](C)(C)O[Si](C)(C)O[Si](C)(C)O1 | inactive |  |
| CC(C)(C)c1ccccc1 | inactive |  |
| O=C(Oc1ccccc1)c1cccc(C(=O)Oc2ccccc2)c1 | inactive |  |
| O=C(O)CCCCC(=O)O | inactive |  |
| O=C(O)c1ccccc1C(c1ccc(O)cc1)c1ccc(O)cc1 | inactive |  |
| Cc1[nH]nc2c1N=C(c1ccccc1Cl)c1cc([N+](=O)[O-])ccc1N2 |  | 17 µM (active) |
| c1ccc(C[n+]2cccc3ccccc32)cc1 | inactive |  |

What follows are compounds tested against human Caspase 2 (CASP2), CASP2 (gene 835) (UniProt P42575) (assay: NVS_ENZ_hCASP2: NovaScreen (NVS) Enzymatic Assay for human Caspase 2 (CASP2) (AID 2283135)).
Summary of the method: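 Single-point duplicate testing at 25 uM preceded concentration series topping at 50 uM. Activity of the recombinant E. coli-derived protease was followed by fluorescent substrate cleavage 1 h post-dosing, relative to DMSO.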

Sequence of human Caspase 2 (CASP2), CASP2 (gene 835) (P42575 whole entry, looked up): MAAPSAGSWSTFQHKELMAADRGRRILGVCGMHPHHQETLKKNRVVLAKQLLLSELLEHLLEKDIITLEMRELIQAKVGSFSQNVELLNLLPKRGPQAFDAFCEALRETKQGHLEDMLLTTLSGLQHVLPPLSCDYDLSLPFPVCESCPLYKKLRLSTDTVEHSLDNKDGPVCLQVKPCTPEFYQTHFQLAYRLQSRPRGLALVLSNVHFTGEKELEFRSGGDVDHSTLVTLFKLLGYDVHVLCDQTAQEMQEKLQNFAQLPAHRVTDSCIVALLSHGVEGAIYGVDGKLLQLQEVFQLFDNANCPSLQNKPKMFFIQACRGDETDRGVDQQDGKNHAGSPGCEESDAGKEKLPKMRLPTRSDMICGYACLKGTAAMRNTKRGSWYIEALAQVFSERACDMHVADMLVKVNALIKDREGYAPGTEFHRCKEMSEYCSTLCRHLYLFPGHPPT

| Compound | outcome | AC50 |
| --- | --- | --- |
| COC(=O)CC(=O)OC | inactive |  |
| Cc1cccc([N+](=O)[O-])c1C | inactive |  |
| c1ccc(Nc2ccccc2)cc1 | inactive |  |
| Cc1cccc2ccccc12 | inactive |  |
| O=C1CCC(N2C(=O)c3ccccc3C2=O)C(=O)N1 (stereo unspecified) | inactive |  |
| COc1cc(S(=O)(=O)O)c(C)cc1N=Nc1c(O)ccc2cc(S(=O)(=O)O)ccc12 |  | 6.73 µM (active) |
| Cc1nc(C)nc(N2C[C@@H](C)N(c3ccnc([C@@H](C)O)n3)[C@@H](C)C2)n1 | inactive |  |
| CN(C)CCCN(C)CCCN(C)C | inactive |  |
| O=C(O)c1[nH]n(-c2ccc(S(=O)(=O)O)cc2)c(=O)c1N=Nc1ccc(S(=O)(=O)O)cc1 | inactive |  |
| Cc1nccn1-c1ccc(Sc2cccc(C3(C(N)=O)CCOCC3)c2)cc1 | inactive |  |
| O=S(=O)(O)c1ccc(N=Nc2c(O)ccc3cc(S(=O)(=O)O)ccc23)cc1 |  | 20.4 µM (active) |
| CCOC(=O)c1ccc(O)cc1 | inactive |  |
| O=C(O)CCN(C1(C(=O)NO)CCCC1)S(=O)(=O)c1ccc(Oc2ccc(F)cc2)cc1 | inactive |  |
| CCC(O)=C1C(=O)CC(C(=O)O)CC1=O (stereo unspecified) | inactive |  |
| N[C@@H](Cc1c[nH]c2ccccc12)C(=O)O | inactive |  |
| Cc1oc(-c2ccccc2)nc1CCOc1cccc2c1ccn2CCC(=O)O | inactive |  |
| CNCc1cc(F)ccc1Oc1ccc(Cl)c(Cl)c1 | inactive |  |
| O=[N+]([O-])c1ccc(O)cc1 | inactive |  |
| C[C@@H](Oc1ccc(CNC(=O)c2cccnc2Oc2ccc3c(c2)OCO3)c(F)c1)C(=O)O | inactive |  |
| Cc1ccc(C(C)(C)C)c(O)c1 | inactive |  |
| CCc1cccc(CC)c1N | inactive |  |
| NCC1(Cc2noc(=O)[nH]2)CCCCC1 | inactive |  |
| Cc1c(-c2cccnc2)c2ccccc2n1CCCCC(=O)O | inactive |  |
| CC(C)(O)c1coc(S(=O)(=O)NC(=O)Nc2c3c(cc4c2CCC4)CCC3)c1 | inactive |  |
| CC(=O)c1ccccc1 | inactive |  |
| CCCC(CCC)C(=O)O | inactive |  |

These compounds were tested against human Fibroblast Growth Factor Receptor 1 (FGFR1), FGFR1 (gene 2260) (UniProt P11362) (assay: NVS_ENZ_hFGFR1: NovaScreen (NVS) Enzymatic Assay for human Fibroblast Growth Factor Receptor 1 (FGFR1) (AID 2283159);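 as to AC50: hits lower the signal so potencies describe inhibitors of the kinase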).
Summary of the method: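 Cell-free recombinant kinase with fluorescent substrate, product separated by electrophoretic mobility shift; read 1 hour after dosing, loss of signal relative to DMSO. Initial screen in duplicate at 25 uM, actives followed in concentration series.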

Sequence of human Fibroblast Growth Factor Receptor 1 (FGFR1), FGFR1 (gene 2260) (P11362 whole entry, looked up): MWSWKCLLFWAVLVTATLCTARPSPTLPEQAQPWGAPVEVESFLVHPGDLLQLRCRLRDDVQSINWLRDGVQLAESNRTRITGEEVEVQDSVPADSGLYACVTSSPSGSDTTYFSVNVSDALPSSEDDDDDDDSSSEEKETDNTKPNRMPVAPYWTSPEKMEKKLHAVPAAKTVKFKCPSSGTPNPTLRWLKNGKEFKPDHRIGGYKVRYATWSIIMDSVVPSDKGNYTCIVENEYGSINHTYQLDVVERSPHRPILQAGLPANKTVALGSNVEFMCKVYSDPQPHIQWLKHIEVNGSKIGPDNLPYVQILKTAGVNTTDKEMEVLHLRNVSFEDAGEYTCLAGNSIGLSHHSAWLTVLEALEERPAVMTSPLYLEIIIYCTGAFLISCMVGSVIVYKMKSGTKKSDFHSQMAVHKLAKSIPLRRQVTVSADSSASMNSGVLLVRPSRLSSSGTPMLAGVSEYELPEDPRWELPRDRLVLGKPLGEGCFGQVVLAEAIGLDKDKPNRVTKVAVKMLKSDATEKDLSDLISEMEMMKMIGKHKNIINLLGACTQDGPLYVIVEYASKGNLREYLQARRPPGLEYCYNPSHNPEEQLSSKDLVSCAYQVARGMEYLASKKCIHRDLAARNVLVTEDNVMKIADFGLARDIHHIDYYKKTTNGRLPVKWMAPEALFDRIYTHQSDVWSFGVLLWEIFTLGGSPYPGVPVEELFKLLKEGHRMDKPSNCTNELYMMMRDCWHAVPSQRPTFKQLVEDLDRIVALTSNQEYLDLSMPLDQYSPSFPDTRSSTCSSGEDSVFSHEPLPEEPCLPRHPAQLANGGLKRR

| Compound | outcome | AC50 |
| --- | --- | --- |
| CCOC(=O)c1ccc(O)cc1 | inactive |  |
| Cc1oc(-c2ccccc2)nc1CCOc1cccc2c1ccn2CCC(=O)O | inactive |  |
| O=C(Oc1ccccc1)c1cccc(C(=O)Oc2ccccc2)c1 | inactive |  |
| Cc1ccc(C(C)(C)C)c(O)c1 | inactive |  |
| CCc1cccc(CC)c1N | inactive |  |
| Cc1c(-c2cccnc2)c2ccccc2n1CCCCC(=O)O | inactive |  |
| CCCC(CCC)C(=O)O | inactive |  |
| Cc1[nH]nc2c1N=C(c1ccccc1Cl)c1cc([N+](=O)[O-])ccc1N2 |  | 41.4 µM (active) |

These compounds were tested against human Matrix Metalloproteinase-1 (MMP1), MMP1 (gene 4312) (UniProt P03956) (assay: NVS_ENZ_hMMP1: NovaScreen (NVS) Enzymatic Assay for human Matrix Metalloproteinase-1 (MMP1) (AID 2283181)).
Summary of the method: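 Cell-free fluorescent substrate assay of human MMP1, read after 1 h. A single 25 uM duplicate screen was followed by concentration series to a maximum of 50 uM for actives meeting threshold; inhibition analysed against DMSO baseline.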

Sequence of human Matrix Metalloproteinase-1 (MMP1), MMP1 (gene 4312) (P03956 whole entry, looked up): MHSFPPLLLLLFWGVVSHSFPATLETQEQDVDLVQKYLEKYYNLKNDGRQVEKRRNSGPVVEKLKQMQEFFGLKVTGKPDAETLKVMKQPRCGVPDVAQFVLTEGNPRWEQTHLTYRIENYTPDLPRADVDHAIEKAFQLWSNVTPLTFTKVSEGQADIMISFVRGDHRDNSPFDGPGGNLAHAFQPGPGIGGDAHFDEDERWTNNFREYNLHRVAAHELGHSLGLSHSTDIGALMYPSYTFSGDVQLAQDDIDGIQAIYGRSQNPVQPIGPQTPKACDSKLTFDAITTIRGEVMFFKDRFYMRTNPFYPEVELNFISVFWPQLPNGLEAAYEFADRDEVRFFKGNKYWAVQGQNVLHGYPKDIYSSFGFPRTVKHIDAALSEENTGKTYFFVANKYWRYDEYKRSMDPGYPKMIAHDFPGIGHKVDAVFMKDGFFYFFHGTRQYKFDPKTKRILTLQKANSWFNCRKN

| Compound | AC50 | outcome |
| --- | --- | --- |
| O=C(O)CCN(C1(C(=O)NO)CCCC1)S(=O)(=O)c1ccc(Oc2ccc(F)cc2)cc1 | 3.49 µM (active) |  |
| CCCCCC(=O)O |  | inactive |
| O=[N+]([O-])c1ccc(O)cc1 | 16.9 µM (active) |  |
| CC(C)(O)c1coc(S(=O)(=O)NC(=O)Nc2c3c(cc4c2CCC4)CCC3)c1 |  | inactive |

What follows are compounds tested against human p21 Activated Kinase 4 (PAK4), PAK4 (gene 10298) (UniProt O96013) (assay: NVS_ENZ_hPAK4: NovaScreen (NVS) Enzymatic Assay for human p21 Activated Kinase 4 (PAK4) (AID 2283189)).
Summary of the method: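 Extracted PAK4 enzyme activity read by fluorescence with mobility-shift separation 1 h after chemical addition. Duplicate single-concentration screen at 25 uM, DMSO as negative control.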

Sequence of human p21 Activated Kinase 4 (PAK4), PAK4 (gene 10298) (O96013 whole entry, looked up): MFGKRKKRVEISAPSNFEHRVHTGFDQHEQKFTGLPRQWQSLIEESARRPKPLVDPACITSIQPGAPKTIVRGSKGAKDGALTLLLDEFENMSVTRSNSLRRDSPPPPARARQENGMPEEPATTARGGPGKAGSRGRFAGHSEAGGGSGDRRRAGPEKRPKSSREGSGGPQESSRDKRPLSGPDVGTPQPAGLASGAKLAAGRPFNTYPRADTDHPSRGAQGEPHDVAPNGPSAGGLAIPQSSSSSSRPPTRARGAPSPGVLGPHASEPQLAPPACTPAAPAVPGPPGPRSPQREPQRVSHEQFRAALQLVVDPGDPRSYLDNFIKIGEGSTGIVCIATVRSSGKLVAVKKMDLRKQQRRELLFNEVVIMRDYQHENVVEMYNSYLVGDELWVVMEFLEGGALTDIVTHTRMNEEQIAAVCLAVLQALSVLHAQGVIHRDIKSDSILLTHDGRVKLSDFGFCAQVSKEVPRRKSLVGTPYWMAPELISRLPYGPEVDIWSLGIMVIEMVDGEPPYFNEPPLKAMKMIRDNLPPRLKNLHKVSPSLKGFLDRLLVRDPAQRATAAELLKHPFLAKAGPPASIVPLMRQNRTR

| Compound | outcome | AC50 |
| --- | --- | --- |
| CC1(C)NC(=O)NC1=O | inactive |  |
| N[C@@H](Cc1cc(I)c(Oc2ccc(O)c(I)c2)c(I)c1)C(=O)O | inactive |  |
| CC(C)(C)c1ccccc1 | inactive |  |
| O=C(Oc1ccccc1)c1cccc(C(=O)Oc2ccccc2)c1 | inactive |  |
| CCCC(CCC)C(=O)O | inactive |  |
| Cc1[nH]nc2c1N=C(c1ccccc1Cl)c1cc([N+](=O)[O-])ccc1N2 |  | 9.53 µM (active) |

What follows are compounds tested against human Phosphatase and Tensin Homolog (PTEN), PTEN (gene 5728) (UniProt P60484) (assay: NVS_ENZ_hPTEN: NovaScreen (NVS) Enzymatic Assay for human Phosphatase and Tensin Homolog (PTEN) (AID 2283203)).
Summary of the method: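 Loss of fluorescent product signal after mobility-shift separation reports PTEN activity, recombinant human enzyme, 1 h after compound addition. Single 25 uM duplicate screen, then concentration-response on actives; DMSO baseline.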

Sequence of human Phosphatase and Tensin Homolog (PTEN), PTEN (gene 5728) (P60484 whole entry, looked up): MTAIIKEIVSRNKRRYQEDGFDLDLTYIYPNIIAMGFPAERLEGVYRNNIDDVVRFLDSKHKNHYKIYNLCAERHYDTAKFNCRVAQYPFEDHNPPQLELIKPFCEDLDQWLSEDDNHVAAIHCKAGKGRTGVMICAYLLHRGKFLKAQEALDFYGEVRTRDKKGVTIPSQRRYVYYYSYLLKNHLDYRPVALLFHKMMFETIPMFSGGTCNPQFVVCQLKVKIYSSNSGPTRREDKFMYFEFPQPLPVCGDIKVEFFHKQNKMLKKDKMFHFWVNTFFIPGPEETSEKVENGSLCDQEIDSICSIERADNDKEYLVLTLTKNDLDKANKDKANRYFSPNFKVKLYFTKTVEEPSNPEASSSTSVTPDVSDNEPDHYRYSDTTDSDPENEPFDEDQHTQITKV

| Compound | outcome |
| --- | --- |
| Cc1nc(C)nc(N2C[C@@H](C)N(c3ccnc([C@@H](C)O)n3)[C@@H](C)C2)n1 | inactive |
| O=C(O)c1[nH]n(-c2ccc(S(=O)(=O)O)cc2)c(=O)c1N=Nc1ccc(S(=O)(=O)O)cc1 | inactive |
| O=S(=O)(O)c1ccc(N=Nc2c(O)ccc3cc(S(=O)(=O)O)ccc23)cc1 | inactive |
| O=C(Oc1ccccc1)c1cccc(C(=O)Oc2ccccc2)c1 | inactive |
| CC(C)(O)c1coc(S(=O)(=O)NC(=O)Nc2c3c(cc4c2CCC4)CCC3)c1 | inactive |
| CCCC(CCC)C(=O)O | inactive |

These compounds were tested against human Protein Tyrosine Phosphatase Receptor Type C (PTPRC), PTPRC (gene 5788) (UniProt P08575) (assay: NVS_ENZ_hPTPRC: NovaScreen (NVS) Enzymatic Assay for human Protein Tyrosine Phosphatase Receptor Type C (PTPRC) (AID 2283212)).
Summary of the method: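 Absorbance-based phosphatase activity of human PTPRC protein extracted from yeast was measured 1 h post-dosing. Compounds first tested at 25 uM in duplicate, then those passing threshold in singleton concentration series to 50 uM.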

Sequence of human Protein Tyrosine Phosphatase Receptor Type C (PTPRC), PTPRC (gene 5788) (P08575 whole entry, looked up): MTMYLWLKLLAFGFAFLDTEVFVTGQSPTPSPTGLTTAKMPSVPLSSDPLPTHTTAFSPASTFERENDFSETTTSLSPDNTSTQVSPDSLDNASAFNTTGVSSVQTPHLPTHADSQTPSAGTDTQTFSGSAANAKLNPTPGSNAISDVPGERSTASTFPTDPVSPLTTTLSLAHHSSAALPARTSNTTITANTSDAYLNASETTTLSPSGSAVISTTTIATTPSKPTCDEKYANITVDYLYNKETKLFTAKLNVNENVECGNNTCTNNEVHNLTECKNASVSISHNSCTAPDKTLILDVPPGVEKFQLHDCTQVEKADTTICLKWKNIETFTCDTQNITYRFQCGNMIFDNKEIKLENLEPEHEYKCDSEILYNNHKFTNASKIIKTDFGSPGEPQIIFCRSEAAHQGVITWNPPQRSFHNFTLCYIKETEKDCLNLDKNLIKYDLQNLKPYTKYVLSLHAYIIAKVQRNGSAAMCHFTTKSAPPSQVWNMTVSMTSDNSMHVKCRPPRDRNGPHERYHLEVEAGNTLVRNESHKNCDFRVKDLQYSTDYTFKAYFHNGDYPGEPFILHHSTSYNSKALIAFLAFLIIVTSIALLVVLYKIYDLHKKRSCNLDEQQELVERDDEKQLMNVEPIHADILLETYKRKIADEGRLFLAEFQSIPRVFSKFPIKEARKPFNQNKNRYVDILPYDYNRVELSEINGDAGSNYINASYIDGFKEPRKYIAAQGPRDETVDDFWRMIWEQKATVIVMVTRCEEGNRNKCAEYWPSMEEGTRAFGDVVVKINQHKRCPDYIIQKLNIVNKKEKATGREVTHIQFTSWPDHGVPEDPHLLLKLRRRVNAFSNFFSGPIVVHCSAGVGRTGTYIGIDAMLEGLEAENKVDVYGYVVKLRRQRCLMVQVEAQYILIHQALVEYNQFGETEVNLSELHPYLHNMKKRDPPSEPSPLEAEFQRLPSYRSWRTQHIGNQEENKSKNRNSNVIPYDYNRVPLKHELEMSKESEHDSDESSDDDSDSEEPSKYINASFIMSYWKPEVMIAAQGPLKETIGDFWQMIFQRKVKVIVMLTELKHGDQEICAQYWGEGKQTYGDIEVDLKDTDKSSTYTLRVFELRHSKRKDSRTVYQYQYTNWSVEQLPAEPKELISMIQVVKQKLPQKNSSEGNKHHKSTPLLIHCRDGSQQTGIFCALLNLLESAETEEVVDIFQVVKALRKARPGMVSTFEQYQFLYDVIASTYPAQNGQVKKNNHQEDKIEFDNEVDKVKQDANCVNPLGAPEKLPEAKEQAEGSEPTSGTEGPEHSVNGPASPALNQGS

| Compound | outcome | AC50 |
| --- | --- | --- |
| Cc1cccc([N+](=O)[O-])c1C | inactive |  |
| O=S(=O)(O)c1ccc(N=Nc2c(O)ccc3cc(S(=O)(=O)O)ccc23)cc1 | inactive |  |
| Cc1oc(-c2ccccc2)nc1CCOc1cccc2c1ccn2CCC(=O)O |  | 5.98 µM (active) |
